Activity calls are given as the source filed them. How the source made its calls: active means hit-call score of the fitted dose curve at least 0.9, where 1 is the maximum; inactive means score below 0.9.
read-out: Vascular cell adhesion molecule 1 (VCAM1), VCAM1 (gene 7412); test: BSK_hDFCGF_VCAM1: BioMAP Diversity Plus: hDFCGF Assay for Vascular cell adhesion molecule 1 (VCAM1) Biomarker Activity (AID 2283065); conditions: primary human foreskin fibroblasts; actives raise or lower the signal;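 on AC50: VCAM-1 protein level quantified by ELISA after 24 h chemical exposure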
How it was run: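 Human foreskin fibroblast primary cells, chemical exposure 24 h; VCAM-1 by ELISA; bidirectional fit, DMSO = negative control/baseline.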

Q: How did the outcome turn out when `C=CC(=C)CCC=C(C)C` was run?
A: inactive

Q: How did the outcome turn out when `CC(C)=CCCC(C)=CC=O` was run?
A: inactive

Q: With `CC(C)=CCC/C(C)=C/CO` as the compound, how does the outcome read?
A: inactive

Q: How did the outcome turn out when `C=CCCCCCCCCC(=O)O` was run?
A: inactive

Q: With `CC(=O)OCCC(C)C` as the compound, how does the outcome read?
A: inactive

Q: For `CC(C)=CCC/C(C)=C\CO`, which outcome is on record?
A: inactive

Q: For `Clc1nc(Cl)c(Cl)c(Cl)c1Cl`, which outcome is on record?
A: inactive

Q: How did the outcome turn out when `CCCCC(CC)COC(=O)c1ccc(C(=O)OCC(CC)CCCC)cc1` (configuration not stated) was run?
A: inactive

Q: Which outcome does the source give for `O=C(O)c1cccc(Oc2ccccc2)c1` here?
A: inactive

Q: With `O=C(CCCCCCCCc1cccnc1)N1CCC(C=C(c2ccccc2)c2ccccc2)CC1` as the compound, how does the AC50 read?
A: 8.47 µM (active)

Q: Which AC50 does the source give for `CCC(C)(C)C(=O)O[C@H]1C[C@@H](C)C=C2C=C[C@H](C)[C@H](CC[C@@H]3C[C@@H](O)CC(=O)O3)[C@H]21` here?
A: 33.9 µM (active)

Q: How did the outcome turn out when `COCCOc1cc2cc(C(=O)NC3CCN(C(C)C)CC3)n(CC(=O)Nc3ccc(Cl)cn3)c2cn1` was run?
A: inactive

Q: Which AC50 does the source give for `CCCCCCc1ccc(O)cc1O` here?
A: 28.1 µM (active)

Q: How did the outcome turn out when `Nc1nc2ncc(CNc3ccc(C(=O)N[C@@H](CCC(=O)O)C(=O)O)cc3)nc2c(=O)[nH]1` was run?
A: inactive

Q: For `C[C@](N)(Cc1ccc(O)c(O)c1)C(=O)O`, which AC50 is on record?
A: 20 µM (active)

Q: For `O=C(OC[C@H]1O[C@@H](OC(=O)c2cc(O)c(O)c(OC(=O)c3cc(O)c(O)c(O)c3)c2)[C@H](OC(=O)c2cc(O)c(O)c(OC(=O)c3cc(O)c(O)c(O)c3)c2)[C@@H](OC(=O)c2cc(O)c(O)c(OC(=O)c3cc(O)c(O)c(O)c3)c2)[C@@H]1OC(=O)c1cc(O)c(O)c(OC(=O)c2cc(O)c(O)c(O)c2)c1)c1cc(O)c(O)c(OC(=O)c2cc(O)c(O)c(O)c2)c1`, which AC50 is on record?
A: 3.31 µM (active)

Q: `CC[C@H]1CC[C@H](NCc2cc3c(cc2OC)[C@H]2C[C@H]2C(=O)N3C)[C@H](c2ccccc2)N1` was tested. Which outcome did it give?
A: inactive

Q: With `CC1(C)C(=O)N(Br)C(=O)N1Br` as the compound, how does the outcome read?
A: inactive

read-out: Plasminogen activator inhibitor-1 (PAI1), SERPINE1 (gene 5054); test: BSK_hDFCGF_PAI1: BioMAP Diversity Plus: hDFCGF Assay for Plasminogen activator inhibitor-1 (PAI1) Biomarker Activity (AID 2283066); conditions: primary human foreskin fibroblasts; actives raise or lower the signal
How it was run: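 PAI-1 levels, determined by ELISA, served as the endpoint in human foreskin fibroblast cultures exposed to compound for 24 h, with DMSO as baseline.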

Q: `C=CC(=C)CCC=C(C)C` was tested. Which outcome did it give?
A: inactive

Q: Which outcome does the source give for `CC(C)=CCCC(C)=CC=O` here?
A: inactive

Q: `CC(C)=CCC/C(C)=C/CO` was tested. Which outcome did it give?
A: inactive

Q: Which outcome does the source give for `C=CCCCCCCCCC(=O)O` here?
A: inactive

Q: `CC(=O)OCCC(C)C` was tested. Which outcome did it give?
A: inactive

Q: `CC(C)=CCC/C(C)=C\CO` was tested. Which outcome did it give?
A: inactive

Q: How did the outcome turn out when `O=C(NS(=O)(=O)/C=C/c1ccccc1)c1ccc(F)cc1Cl` was run?
A: inactive

Q: For `Clc1nc(Cl)c(Cl)c(Cl)c1Cl`, which outcome is on record?
A: inactive

Q: How did the outcome turn out when `Fc1ccccc1[C@@H](F)COC1CCC(Nc2ncnc3[nH]ncc23)CC1` (some centres not stated) was run?
A: inactive

Q: For `CC[C@H](C)C(=O)O[C@H]1C[C@@H](C)C=C2C=C[C@H](C)[C@H](CC[C@@H]3C[C@@H](O)CC(=O)O3)[C@H]21`, which AC50 is on record?
A: 31.9 µM (active)

Q: `CCCCC(CC)COC(=O)CCCCCCCCC(=O)OCC(CC)CCCC` (configuration not stated) was tested. Which outcome did it give?
A: inactive

Q: Which outcome does the source give for `CCCCC(CC)COC(=O)c1ccc(C(=O)OCC(CC)CCCC)cc1` (configuration not stated) here?
A: inactive

Q: With `O=C(O)c1cccc(Oc2ccccc2)c1` as the compound, how does the outcome read?
A: inactive

Q: With `O=C(CCCCCCCCc1cccnc1)N1CCC(C=C(c2ccccc2)c2ccccc2)CC1` as the compound, how does the AC50 read?
A: 5.88 µM (active)

Q: For `CCC(C)(C)C(=O)O[C@H]1C[C@@H](C)C=C2C=C[C@H](C)[C@H](CC[C@@H]3C[C@@H](O)CC(=O)O3)[C@H]21`, which AC50 is on record?
A: 23.4 µM (active)

Q: With `COCCOc1cc2cc(C(=O)NC3CCN(C(C)C)CC3)n(CC(=O)Nc3ccc(Cl)cn3)c2cn1` as the compound, how does the outcome read?
A: inactive

Q: For `CC(=O)OC[C@H]1O[C@@](COC(C)=O)(O[C@H]2O[C@H](COC(C)=O)[C@@H](OC(C)=O)[C@H](OC(C)=O)[C@H]2OC(C)=O)[C@@H](OC(C)=O)[C@@H]1OC(C)=O`, which outcome is on record?
A: inactive

Q: Which outcome does the source give for `NC(=O)NO` here?
A: inactive

Q: `CCCCCCc1ccc(O)cc1O` was tested. Which AC50 did it give?
A: 30.7 µM (active)

Q: For `CCc1cc(SCc2sc(-c3ccc(C(F)(F)F)cc3)nc2CN2CCN(c3ccc(OC)cc3)CC2)ccc1OCC(=O)O`, which AC50 is on record?
A: 3.17 µM (active)

Q: Which outcome does the source give for `Nc1nc2ncc(CNc3ccc(C(=O)N[C@@H](CCC(=O)O)C(=O)O)cc3)nc2c(=O)[nH]1` here?
A: inactive

Q: `CCOc1cccc(-n2cc(C(=O)N3CCN(c4cc(C(=O)O)c5ccccc5c4)CC3)nc2-c2ccc(C)cc2)c1` was tested. Which AC50 did it give?
A: 6.1 µM (active)

Q: For `C[C@](N)(Cc1ccc(O)c(O)c1)C(=O)O`, which outcome is on record?
A: inactive

Q: Which outcome does the source give for `CN(C)c1ccc(Cc2ccc(N(C)C)cc2)cc1` here?
A: inactive

Q: Which AC50 does the source give for `O=C(OC[C@H]1O[C@@H](OC(=O)c2cc(O)c(O)c(OC(=O)c3cc(O)c(O)c(O)c3)c2)[C@H](OC(=O)c2cc(O)c(O)c(OC(=O)c3cc(O)c(O)c(O)c3)c2)[C@@H](OC(=O)c2cc(O)c(O)c(OC(=O)c3cc(O)c(O)c(O)c3)c2)[C@@H]1OC(=O)c1cc(O)c(O)c(OC(=O)c2cc(O)c(O)c(O)c2)c1)c1cc(O)c(O)c(OC(=O)c2cc(O)c(O)c(O)c2)c1` here?
A: 6.1 µM (active)

Q: Which outcome does the source give for `CC[C@H]1CC[C@H](NCc2cc3c(cc2OC)[C@H]2C[C@H]2C(=O)N3C)[C@H](c2ccccc2)N1` here?
A: inactive

Q: Which outcome does the source give for `Cc1ccc(C)c(O)c1` here?
A: inactive

Q: Which outcome does the source give for `CC(C)=CCCC(C)CCO` (configuration not stated) here?
A: inactive

Q: With `CC1(C)C(=O)N(Br)C(=O)N1Br` as the compound, how does the outcome read?
A: inactive

Source: PubChem BioAssay (EPA / NIEHS)
